Source: PubChem BioAssay (EPA / NIEHS)
Activity calls are given as the source filed them. Rule for the calls: active = hit-call score of the fitted dose curve at least 0.9, where 1 is the maximum; inactive = score below 0.9.

Assays:
Details in all cases: mRNA level, 48 h; actives raise or lower the signal
[1] = read-out: Bcl-2 (BID) gene, BID (gene 637); experiment: LTEA_HepaRG_BID: Life Technologies and Expression Analysis (LTEA) Assay for Bcl-2 (BID) gene using HepaRG (AID 2283476)
In short: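 Gain or loss of BID expression is fitted relative to 0.5% DMSO vehicle. Human HepaRG liver cells received a 48 h chemical exposure over an eight-point concentration range.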

[2] = read-out: Caspase-3 (Homo sapiens) (UniProt P42574); experiment: LTEA_HepaRG_CASP3: Life Technologies and Expression Analysis (LTEA) Assay for cysteine-aspartic acid protease (CASP3) using HepaRG (AID 2283477)
In short: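 Transcript-level assay: CASP3 mRNA in human HepaRG after 48 h treatment, eight half-log concentrations from 100 uM in 0.5% DMSO, quantified by qRT-PCR.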

[3] = read-out: Cytochrome P450 (CYP24A1), CYP24A1 (gene 1591); experiment: LTEA_HepaRG_CYP24A1: Life Technologies and Expression Analysis (LTEA) Assay for Cytochrome P450 (CYP24A1) using HepaRG (AID 2283478)
In short: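 Gene expression of CYP24A1 by TaqMan qRT-PCR in HepaRG after 48 h treatment, highest concentration 100 uM; activity fitted in both directions relative to DMSO vehicle.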

[4] = read-out: Cytochrome P450 (CYP1A2), CYP1A2 (gene 1544); experiment: LTEA_HepaRG_CYP1A2: Life Technologies and Expression Analysis (LTEA) Assay for Cytochrome P450 (CYP1A2) using HepaRG (AID 2283479)
In short: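 In duplicate wells, HepaRG cultures maintained in 0.5% DMSO were treated 48 h across an 8-point, half-log series topping at 100 uM; phenobarbital (1 mM) served as induction control. Expression was read by qRT-PCR.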

[5] = read-out: cysteine-aspartic acid protease (CASP8), CASP8 (gene 841); experiment: LTEA_HepaRG_CASP8: Life Technologies and Expression Analysis (LTEA) Assay for cysteine-aspartic acid protease (CASP8) using HepaRG (AID 2283480)
In short: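 Differentiated HepaRG cells in serum-free induction medium, 48 h exposure, eight-point half-log series from 100 uM in 0.5% DMSO, duplicates. CASP8 mRNA by qRT-PCR, normalized to ACTB, GAPDH, POLR2A; bidirectional fit versus DMSO.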

[6] = read-out: Cytochrome P450 (CYP2B6), CYP2B6 (gene 1555); experiment: LTEA_HepaRG_CYP2B6: Life Technologies and Expression Analysis (LTEA) Assay for Cytochrome P450 (CYP2B6) using HepaRG (AID 2283481)
In short: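 Human HepaRG, 48 h dosing, 0.5% DMSO vehicle, top dose 100 uM. CYP2B6 transcript by qRT-PCR, housekeeping-normalized, bidirectional curve fit.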

[7] = read-out: Cytochrome P450 2C19 (Homo sapiens) (UniProt P33261); experiment: LTEA_HepaRG_CYP2C19: Life Technologies and Expression Analysis (LTEA) Assay for CYP2C19 using HepaRG (AID 2283482)
In short: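 Endpoint: CYP2C19 mRNA change, bidirectional fit vs 0.5% DMSO. Cells: HepaRG, 48 h exposure, eight-point series topping at 100 uM. Quantitation: qRT-PCR normalized to ACTB, GAPDH, POLR2A.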

[8] = read-out: CYP2C8 (gene 1558); experiment: LTEA_HepaRG_CYP2C8: Life Technologies and Expression Analysis (LTEA) Assay for CYP2C8 using HepaRG (AID 2283483)
In short: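 Differentiated HepaRG cells in serum-free induction medium exposed 48 h in duplicate to 8 half-log concentrations from 100 uM in 0.5% DMSO. CYP2C8 mRNA by qRT-PCR normalized to ACTB, GAPDH, POLR2A; bidirectional fit versus DMSO.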

[9] = read-out: CYP2C9 (gene 1559); experiment: LTEA_HepaRG_CYP2C9: Life Technologies and Expression Analysis (LTEA) Assay for CYP2C9 using HepaRG (AID 2283484)
In short: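 Differentiated human HepaRG cells in serum-free induction medium were exposed 48 h to chemicals in 8-point half-log series from 100 uM (0.5% DMSO), in duplicate. CYP2C9 mRNA was measured by qRT-PCR, normalized to ACTB/GAPDH/POLR2A, with bidirectional fitting versus DMSO.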

[10] = read-out: CYP2E1 (gene 1571); experiment: LTEA_HepaRG_CYP2E1: Life Technologies and Expression Analysis (LTEA) Assay for CYP2E1 using HepaRG (AID 2283485)
In short: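 Differentiated HepaRG cells were treated in duplicate for 48 h with chemicals in 0.5% DMSO, from 100 uM downward in half-log dilutions. RNA was then analysed by qRT-PCR for CYP2E1 induction or loss.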

[11] = read-out: CYP4A11 (gene 1579); experiment: LTEA_HepaRG_CYP4A11: Life Technologies and Expression Analysis (LTEA) Assay for CYP4A11 using HepaRG (AID 2283486)
In short: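 Human hepatic HepaRG cultures receive duplicate 48 h exposures across a concentration-response series topping at 100 uM. Expression changes in CYP4A11 are measured by qRT-PCR relative to DMSO controls.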

[12] = read-out: Cytochrome P450 3A4 (Homo sapiens) (UniProt P08684); experiment: LTEA_HepaRG_CYP3A4: Life Technologies and Expression Analysis (LTEA) Assay for CYP3A4 using HepaRG (AID 2283487)
In short: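 Differentiated HepaRG cells, plated 48 h, then dosed 48 h in serum-free induction medium with 0.5% DMSO, 8 half-log concentrations up to 100 uM, duplicate. CYP3A4 mRNA by qRT-PCR, normalized to ACTB/GAPDH/POLR2A; bidirectional fit versus DMSO.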

[13] = read-out: DNA damage-inducible transcript 3 (DDIT3), DDIT3 (gene 1649); experiment: LTEA_HepaRG_DDIT3: Life Technologies and Expression Analysis (LTEA) Assay for DNA damage-inducible transcript 3 (DDIT3) using HepaRG (AID 2283488)
In short: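 Changes in DDIT3 transcript, in either direction relative to 0.5% DMSO vehicle, were quantified by TaqMan qRT-PCR after 48 h chemical exposure of HepaRG cells at 8 concentrations, maximum 100 uM.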

[14] = read-out: Pro-epidermal growth factor (Homo sapiens) (UniProt P01133); experiment: LTEA_HepaRG_EGF: Life Technologies and Expression Analysis (LTEA) Assay for Epidermal growth factor (EGF) using HepaRG (AID 2283489)
In short: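 Concentration-response mRNA assay: HepaRG cells dosed 48 h (max 100 uM, 0.5% DMSO), EGF measured by qRT-PCR and normalized to ACTB/GAPDH/POLR2A.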

[15] = read-out: Early growth response protein 1 (EGR1) transcription factor, EGR1 (gene 1958); experiment: LTEA_HepaRG_EGR1: Life Technologies and Expression Analysis (LTEA) Assay for Early growth response protein 1 (EGR1) transcription factor using HepaRG (AID 2283490)
In short: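 Differentiated HepaRG cells in serum-free induction medium exposed 48 hours, duplicate, to 8 half-log concentrations up to 100 uM in 0.5% DMSO. EGR1 mRNA measured by TaqMan qRT-PCR, normalized to ACTB, GAPDH, POLR2A; bidirectional fit versus DMSO.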

[16] = read-out: Ezrin (EZR), EZR (gene 7430); experiment: LTEA_HepaRG_EZR: Life Technologies and Expression Analysis (LTEA) Assay for Ezrin (EZR) using HepaRG (AID 2283491)
In short: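 EZR transcript levels came from Fluidigm qRT-PCR and were normalized to three housekeeping genes after 48 h chemical exposure of HepaRG cells. Dosing used an 8-point half-log series with a 100 uM top concentration in 0.5% DMSO, tested in duplicate; both directions were fitted versus vehicle.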

[17] = read-out: Cytochrome P450 3A7 (Homo sapiens) (UniProt P24462); experiment: LTEA_HepaRG_CYP3A7: Life Technologies and Expression Analysis (LTEA) Assay for CYP3A7 using HepaRG (AID 2283492)
In short: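 qRT-PCR of CYP3A7 in HepaRG lysates after 48 h treatment; concentration-response (8 points, max 100 uM) analysed bidirectionally relative to 0.5% DMSO controls.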

[18] = read-out: CYP3A5 (gene 1577); experiment: LTEA_HepaRG_CYP3A5: Life Technologies and Expression Analysis (LTEA) Assay for CYP3A5 using HepaRG (AID 2283493)
In short: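 mRNA induction or loss of CYP3A5 assessed in HepaRG after 48 h dosing, 100 uM top concentration, duplicate wells; TaqMan qRT-PCR with ACTB, GAPDH, POLR2A normalization; 0.5% DMSO as negative control.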

[19] = read-out: Fatty Acid-Binding Protein 1 (FABP1), FABP1 (gene 2168); experiment: LTEA_HepaRG_FABP1: Life Technologies and Expression Analysis (LTEA) Assay for Fatty Acid-Binding Protein 1 (FABP1) using HepaRG (AID 2283494)
In short: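 Differentiated human HepaRG cells exposed 48 h in serum-free induction medium to eight half-log concentrations up to 100 uM (0.5% DMSO), duplicate. FABP1 mRNA by qRT-PCR, normalised to ACTB, GAPDH, POLR2A; bidirectional fitting against DMSO.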

[20] = read-out: Cytochrome P450 4A22 (Homo sapiens) (UniProt Q5TCH4); experiment: LTEA_HepaRG_CYP4A22: Life Technologies and Expression Analysis (LTEA) Assay for Cytochrome P450 4A22 (CYP4A22) using HepaRG (AID 2283495)
In short: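 Concentration-response (8 points, max 100 uM, 0.5% DMSO) in human HepaRG liver cells after 48 h exposure. CYP4A22 mRNA by TaqMan qRT-PCR with housekeeping-gene normalization.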

Measured: AC50

Chain of Cytochrome P450 2C19 (Homo sapiens) (P33261 whole entry, looked up): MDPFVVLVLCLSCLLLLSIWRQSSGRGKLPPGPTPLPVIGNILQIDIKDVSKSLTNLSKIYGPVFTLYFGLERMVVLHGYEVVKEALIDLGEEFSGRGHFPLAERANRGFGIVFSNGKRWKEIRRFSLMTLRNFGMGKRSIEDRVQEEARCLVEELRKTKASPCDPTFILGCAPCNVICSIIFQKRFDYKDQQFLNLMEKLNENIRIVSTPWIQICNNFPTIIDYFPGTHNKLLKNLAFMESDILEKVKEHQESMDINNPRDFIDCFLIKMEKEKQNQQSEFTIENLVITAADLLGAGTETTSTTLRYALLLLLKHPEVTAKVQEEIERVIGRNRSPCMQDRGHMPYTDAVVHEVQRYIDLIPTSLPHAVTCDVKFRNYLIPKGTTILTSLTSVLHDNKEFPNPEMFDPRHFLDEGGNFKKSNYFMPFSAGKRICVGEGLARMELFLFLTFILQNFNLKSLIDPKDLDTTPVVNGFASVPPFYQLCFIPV
Chain of Cytochrome P450 3A7 (Homo sapiens) (P24462 whole entry, looked up): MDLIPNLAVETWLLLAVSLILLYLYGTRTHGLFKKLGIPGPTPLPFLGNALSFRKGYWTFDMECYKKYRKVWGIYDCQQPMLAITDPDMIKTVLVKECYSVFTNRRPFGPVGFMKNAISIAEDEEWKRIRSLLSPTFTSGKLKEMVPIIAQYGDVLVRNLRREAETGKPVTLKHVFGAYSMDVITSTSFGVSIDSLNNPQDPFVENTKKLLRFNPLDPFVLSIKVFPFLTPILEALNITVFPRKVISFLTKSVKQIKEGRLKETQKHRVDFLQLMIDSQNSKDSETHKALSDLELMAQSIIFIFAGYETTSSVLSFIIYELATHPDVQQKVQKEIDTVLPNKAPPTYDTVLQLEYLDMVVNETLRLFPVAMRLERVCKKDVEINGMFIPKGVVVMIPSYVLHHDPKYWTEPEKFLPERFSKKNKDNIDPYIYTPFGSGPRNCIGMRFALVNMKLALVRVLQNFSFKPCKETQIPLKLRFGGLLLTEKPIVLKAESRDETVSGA
Chain of Caspase-3 (Homo sapiens) (P42574 whole entry, looked up): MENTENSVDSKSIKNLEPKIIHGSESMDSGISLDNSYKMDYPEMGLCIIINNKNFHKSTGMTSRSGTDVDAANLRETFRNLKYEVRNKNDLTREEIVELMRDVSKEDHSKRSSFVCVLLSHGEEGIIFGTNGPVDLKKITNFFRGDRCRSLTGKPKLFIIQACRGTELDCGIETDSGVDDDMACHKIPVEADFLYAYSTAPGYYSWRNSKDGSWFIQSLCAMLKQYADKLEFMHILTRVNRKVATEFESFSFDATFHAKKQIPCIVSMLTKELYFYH
Chain of Cytochrome P450 3A4 (Homo sapiens) (P08684 whole entry, looked up): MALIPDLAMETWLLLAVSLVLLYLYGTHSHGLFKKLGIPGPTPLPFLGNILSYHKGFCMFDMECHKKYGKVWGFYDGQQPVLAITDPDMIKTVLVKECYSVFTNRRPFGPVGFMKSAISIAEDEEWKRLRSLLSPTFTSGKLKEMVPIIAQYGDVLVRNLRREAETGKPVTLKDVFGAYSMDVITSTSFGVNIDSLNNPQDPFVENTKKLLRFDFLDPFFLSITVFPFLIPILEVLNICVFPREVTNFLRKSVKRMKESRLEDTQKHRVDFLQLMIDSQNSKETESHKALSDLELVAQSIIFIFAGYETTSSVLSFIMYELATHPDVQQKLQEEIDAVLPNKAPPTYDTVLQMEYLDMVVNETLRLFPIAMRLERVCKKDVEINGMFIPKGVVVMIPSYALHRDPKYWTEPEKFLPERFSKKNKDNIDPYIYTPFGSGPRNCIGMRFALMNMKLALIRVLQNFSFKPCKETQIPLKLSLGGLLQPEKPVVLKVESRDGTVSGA

Oc1ccc(C(c2ccc(O)cc2)(C(F)(F)F)C(F)(F)F)cc1
inactive: [1] | [2] | [3] | [4] | [5] | [8] | [9] | [16] | [17] | [20]
active: [6] 92 µM | [7] 85.8 µM | [10] 79.4 µM | [11] 76.6 µM | [12] 81.7 µM | [13] 79.3 µM | [14] 80.1 µM | [15] 81.5 µM | [18] 80.2 µM | [19] 92.5 µM

CN(C)c1nc(=O)n(C2CCCCC2)c(=O)n1C
active: [6] 33.6 µM | [17] 28.6 µM
inactive: [1] | [2] | [3] | [4] | [5] | [7] | [8] | [9] | [10] | [11] | [13] | [14] | [15] | [16] | [18] | [19] | [20]

C=CC(N)=O
inactive: [1] | [2] | [3] | [4] | [5] | [6] | [8] | [9] | [10] | [11] | [13] | [14] | [15] | [16] | [17] | [18] | [19] | [20]

CCNc1nc(NC(C)C)nc(SC)n1
active: [6] 1.11 µM | [7] 2.45 µM | [10] 29.1 µM | [11] 50 µM | [12] 2.44 µM | [19] 28.3 µM
inactive: [1] | [2] | [3] | [4] | [5] | [8] | [9] | [13] | [14] | [15] | [16] | [17] | [18] | [20]

COS(=O)(=O)OC
inactive: [1] | [2] | [3] | [5] | [6] | [7] | [8] | [9] | [10] | [11] | [12] | [13] | [14] | [15] | [16] | [17] | [18] | [19] | [20]
active: [4] 31 µM

CCC(C)(CC)c1cc(NC(=O)c2c(OC)cccc2OC)on1
inactive: [1] | [2] | [3] | [5] | [9] | [14] | [15] | [16] | [18]
active: [4] 10.3 µM | [6] 3.2 µM | [7] 2.36 µM | [8] 3.26 µM | [10] 15 µM | [11] 26.2 µM | [13] 83.3 µM | [17] 1.39 µM | [19] 4.89 µM | [20] 19.5 µM
